Test results taken from PubChem BioAssay AID1860 (The Scripps Research Institute Molecular Screening Center, 2009).
The other results are listed elsewhere or left out. Calls of active or inactive are those of the source. No stated cut-off is given here; in the data, active means inhibition above about 8%; inactive means the rest.

Tested on: VIM-2 metallo-beta-lactamase [Pseudomonas aeruginosa]
Experiment: P. aeruginosa VIM-2 enzyme inhibition – biochemical, epi-absorbance, HTS, confirmation (AID 1860);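 further: 0% = enzyme with vehicle and 100% = no enzyme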
Settings: purified VIM-2 enzyme, nitrocefin absorbance; at 5.6 µM; hits give high values

inhibition, inactive:
NC(=O)c1ccc(NC(=O)COC(=O)c2c3c(nc4ccccc24)/C(=C\c2ccc4c(c2)OCO4)CCC3)cc1 -0.41%
NS(=O)(=O)c1ccc(NC(=O)COC(=O)c2c3c(nc4ccccc24)/C(=C\c2ccc4c(c2)OCO4)CCC3)cc1 -1.18%

inhibition, active:
Oc1ccc2ccc3cccc[n+]3c2c1 30.2%
C/C(=N\Nc1ccc(S(N)(=O)=O)cc1[N+](=O)[O-])c1cccs1 17.3%
CN1C(=O)c2cccc3c(N)ccc(c23)C1=O 48.4%
Cc1cc2nc3c(=O)n(Cc4ccccc4)c(=O)[nH]c3nc2cc1N 16.6%
c1ccc(-c2nccc(-c3ccc(-n4cnc5ccccc54)cc3)n2)nc1 71.7%
Nc1c(C(=O)c2cccs2)sc2nsc(SCCN3CCCCC3)c12 31.7%
CCC(=C/c1sc2ccc3ccccc3c2[n+]1C)/C=C1\Sc2ccc3ccccc3c2N1C 12%
COc1cc(/C=C2/SC(=S)N(Cc3ccccc3)C2=O)cc(OC)c1O 13.7%
Cc1nn(C)cc1N1C(=O)c2cccc3c(N)ccc(c23)C1=O 35.2%
